This is a sample that favours compounds with a hit; in the whole collection about 2.8% have one here.
PI4K2A block = inhibitors of human PI4K2A. Q9BTU6. purified PI4K2A, ADP-Glo luminescence, 1 h; hits give low values. activity change, negative = inhibition, % at 76.9 µM. 420,000 compounds, 0.13% hits. AID 1346378; in the data active = activity change below about -50%; inconclusive = mostly about -30% to -49%;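 note: -100% = wells without enzyme as full effect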
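Compounds are screened against recombinant PI4K2A using PI as substrate and ATP, the latter dispensed at 300 microM. Reactions run one hour at ambient temperature before ADP-Glo detection; full inhibition defined by wells lacking enzyme.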
RGS4 inhibitor = human RGS4 inhibition | P49798 | 390,000 compounds, 0.039% hits | Potency, µM (highest dose often 114 µM), without a hit: top-dose activity change, negative = inhibition, most hits filed as inhibitors | Transcreener GDP fluorescence polarization, RGS4-accelerated GTP hydrolysis; active = well fitted inhibition curve with a large enough effect; inconclusive = small, poorly fitted or top-dose-only effect; inactive = no such curve, though single readings can be large or run the other way; note: potency is the fitted concentration of half-maximal effect; % is set by controls: 0 for no effect and ±100 for the full control effect; nearly all actives have a fitted effect of over 75% in size
Target sequence (P49798 whole entry, looked up): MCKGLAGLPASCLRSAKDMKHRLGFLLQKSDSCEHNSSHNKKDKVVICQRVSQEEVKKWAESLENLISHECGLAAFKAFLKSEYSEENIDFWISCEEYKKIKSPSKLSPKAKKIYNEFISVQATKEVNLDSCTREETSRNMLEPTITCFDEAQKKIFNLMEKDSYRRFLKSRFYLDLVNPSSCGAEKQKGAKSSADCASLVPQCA
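MLSMR compounds (23 nl, pin-transferred) preincubated 10 min at room temperature with a 500nM (2x) first reagent, then RGS4 at 900nM (2x) plus Transcreener GDP mix added; fluorescence polarization (620/688 nm) read before and after 90 min at 30 °C.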
DRD3 agonist = D3 dopamine receptor (human) agonism; 410,000 compounds, 0.58% hits; D3R DiscoveRx beta-arrestin cells, luminescence, 90 min; max activation, %; in the data active = max activation above about 30%; note: 0% is about no effect
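Cells at 1500/well, incubated overnight, then treated with pinned compounds (dopamine as control) for 90 min at 37 degrees C. DiscoveRx reagent added for 30 - 60 minutes at room temperature; luminescence read.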
pAkt inh = Akt phosphorylation inhibition; AID 651550; Neuro2A IGF-stimulated pAkt S473 HTRF, 20 min; hits give low values; activity change, % for hits at 50 µM; 360,000 compounds, 0.32% hits; in the data active = activity change below about -80%; inconclusive = mostly about -51% to -80%; note: % is set by controls: 0 for no effect and ±100 for the full control effect
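Neuro2A cells (4,500/well, DMEM with 0.5% FBS) were treated with compound at a single 50 µM final concentration, stimulated with 6 nM IGF for 20 min at 37 °C, and lysed. Phospho-Akt Ser473 was read by HTRF as 665/615 ratio ×10^4.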
LDHA inh = blocks human lactate dehydrogenase A; P00338; purified LDHA, NADH/diaphorase-resazurin fluorescence; hits give low values; activity change, % (values are at about 110 or 230 µM); 480,000 compounds, 0.15% hits; AID 1347041; in the data active = activity change below about -30%; inconclusive = mostly about -25% to -30%;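 note: plate controls were DMSO wells for no effect and wells without enzyme for full effect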
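Human LDH5 at 2 nM final in Tris HCl pH 7.4 with 0.06 mM NADH and 0.2 mM pyruvate, reacted 5 minutes at room temperature. Remaining NADH coupled via diaphorase/resazurin; resorufin fluorescence read at 0 and 20 minutes, normalized to enzyme-free and DMSO wells.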
DRD3 antagonist = blocks the human D3 dopamine receptor | P35462 | 360,000 compounds, 2.5% hits | D3R cells, DiscoveRx beta-arrestin luminescence, antagonist mode; hits give low values | max response, negative = inhibition, % | AID 652054; in the data active = max response below about -50%; inconclusive = no clear call, values can overlap the other calls; note: % is set by controls: 0 for no effect and ±100 for the full control effect
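Cells expressing the human receptor were seeded at 1500 cells/well, incubated overnight at 37 degrees C in 5% CO2, then exposed to library compounds with dopamine controls for 90 minutes at 37 degrees C before luminescent detection.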
* marks the source's active call; other numbers are inactive results; i = inactive; ? = inconclusive; / = no result shown; [ ] = another dose, or the depositor's remark.

SMILES	PI4K2A block	RGS4 inhibitor	DRD3 agonist	pAkt inh	LDHA inh	DRD3 antagonist
Cn1cnc(CCN)c1	-4.6	-4.5%[56.9 µM]	-8.0	i	0.3	-77.1*
C=C1C(=O)O[C@H]2C[C@@H](C)[C@@H]3C=CC(=O)[C@@]3(C)C[C@H]12	-11.3	-4.5%	-2.7	i	-8.8	-66.0*
CC(=NCCCN1CCCCC1)c1c(O)n(Cc2ccccc2)c(=O)[nH]c1=O	-1.3	15.7%	1.7	-115.9%*	0.8	?
Cc1ccccc1CN1CCN(Cc2cccc(F)c2)CC1	/	/	/	/	-0.9	/
CC(C)CCNC(=O)c1c(N)n(Cc2ccc3c(c2)OCO3)c2nc3ccccc3nc12	-1.9	-23.2%	34.9*	i	10.2	21.6
COc1ccc(F)cc1C(=O)C1CCCN(Cc2cnc(C)s2)C1 (centres undefined)	0.2	13.3%	-13.2	i	-1.1	?
CC(Nc1ccc([N+](=O)[O-])c2nonc12)c1ccccc1Cl (centres undefined)	/	/	/	/	53.1	/
OCC1CN2CCC1CC2 (centres undefined)	/	/	/	/	2.2	/
c1ccc(CCNCc2ccco2)cc1	/	/	/	/	0.8	/
Fc1ccc(CN2CCN(Cc3cccc(F)c3)CC2)cc1	/	/	/	/	1.3	/
O=C(O)c1cc(I)cc(I)c1I	/	/	/	/	12.3	/
Cc1ccsc1C(=O)C1CCCN(CCO)C1 (centres undefined)	3.0	-19.7%	-9.4	i	-3.2	?
COc1cc2c(cc1OC)C1[C@H]3C(=CC[C@H]1OC2O)CCN3C (some centres undefined)	-0.2	-4.0%	-37.8	i	2.7	-54.0*
CN1CCN(c2ccc(N)cc2Cl)CC1	-8.2	?	-14.4	i	-1.6	-60.4*
N#C/C(=C\c1ccc(O)c(O)c1)C(=O)NCCCNC(=O)/C(C#N)=C/c1ccc(O)c(O)c1	-11.4	?	/	/	/	/
CCN(CC)CCCOC(=O)C(OC)(c1ccccc1)c1ccccc1	0.2	-6.3%	-19.6	i	-3.4	?
N#Cc1c(Cl)nc(NCCNc2ccccn2)c(Cl)c1Cl	/	/	/	/	1.2	/
CN1CCN(Cc2nc3ccccc3c(=O)[nH]2)CC1	-2.3	16.6%	0.0	i	-2.4	-18.7
C=C1C(=O)O[C@@H]2C[C@@H](C)[C@@H]3C4OC4C(=O)[C@@]3(C)[C@@H](O)[C@H]12 (some centres undefined)	-3.5	4.7%	-22.5	i	-5.6	-91.1*
COc1ccc(C(CNC(=O)Cc2ccc(Cl)c(Cl)c2)N2CCCCC2)cc1 (centres undefined)	3.7	-17.6%	-34.4	i	-7.3	-66.8*
O=[N+]([O-])c1ccc(N(CCO)CCO)c2c1no[n+]2[O-]	?	/	-22.5	i	5.7	-98.7*
CN(C)CCCN=Cc1c(O)n(CCc2ccc(F)cc2)c(=O)[nH]c1=O	4.8	22.1%	0.1	-119.9%*	-4.8	0.0
COc1cc2[nH]c(C(=O)N3CCC4(CC3)OCCO4)cc2c(OC)c1OC	0.1	18.2%	-7.2	i	-4.6	-83.8*
O=[N+]([O-])c1cccc(CN2CC=C(c3ccc(F)cc3)CC2)c1	-4.8	16.6%	-24.8	i	-1.6	-98.8*
Oc1ccc(C2=CCN(CC(O)COc3ccc(F)cc3)CC2)cc1 (centres undefined)	/	/	/	/	11.7	/
CN(C)CC(C(=O)Cc1ccccc1)c1ccccc1 (centres undefined)	19.5	?	-22.4	i	-1.1	-62.5*
Cc1cccc2nc(-c3ccccc3)c(-c3ccc(CN4CCC(n5c(=O)[nH]c6ccccc65)CC4)cc3)nc12	2.6	/	-17.4	i	-0.4	?
CCCCn1c(O)c(C(C)=NCCN2CCCCC2)c(=O)[nH]c1=O	-1.2	12.6%	-8.4	i	-3.1	-71.3*

Screening data (PubChem BioAssay)
